Assay results as given in ChEMBL document CHEMBL3988442, “University of Dundee, Small-Polar-MMV Screening Library” (2021).
Out of some 48,000 compounds screened, about 13,000 (27%) showed an effect of 50% or more. The list shows a part of the results.

The compounds below were run on Wolbachia pipientis (assay: Anti-Wolbachia Cell-Based Screen). Settings: 5 µM.
Format: functional
Set-up: scale not given: in the data most compounds retested in dose-response had high values

Row | Structure (SMILES) | Percent Effect [%]
1 | NS(=O)(=O)CCNC(=O)c1ccc(OCc2ccccc2)nc1 | 5.557
2 | CCS(=O)(=O)CC(=O)NC1(c2ccc(Cl)c(Cl)c2)CC1 | -4.937
3 | Cc1[nH]ccc1C(=O)N1CCCC(c2ccc(C(=O)O)cc2)C1 (stereo not given) | 104
4 | CC1(C)CN(C(=O)c2cc(F)cc3[nH]cnc23)CCS1 | 94.05
5 | CNS(=O)(=O)c1cccc(C(C)NCc2cccc(O)c2)c1 (stereo not given) | -12.85
6 | O=C(c1ncccc1O)N1CCc2c(ncnc2N2CCOCC2)C1 | -10.43
7 | Cc1noc(C)c1CNCC1COCc2c(-c3ccoc3)nnn2C1.O=C(O)C(F)(F)F (stereo not given) | -8.022
8 | CN(C)CCCNc1ncnc2cccc(F)c12 | -15.41
9 | O=C(NCC1CCCO1)c1nc2c(s1)CCCN2CC1CC1 (stereo not given) | 97.2
10 | Cc1cnn(CC2CCCCN2c2ncnc3ccccc23)c1 (stereo not given) | -9.464
11 | Cc1nsc(N2CCN(C(=O)Nc3cccc(C#N)c3)CC2)n1 | -11.67
12 | N#Cc1ncn(CC(=O)N2CCCC2c2cccs2)n1 (stereo not given) | -17.52
13 | CCn1c(CN2CCCC2)nnc1C1CCN(Cc2cccnc2)CC1 | -3.145
14 | CCOCC1CN(C(=O)[C@H]2CCCO2)Cc2nnn(CC3CC3)c21 (stereo not given in full) | 0.1287
15 | Cc1nc(C)c(C(=O)Nc2cccc(CN3CCC(CO)CC3)c2)o1 | 118.5
16 | CCC(C)N(Cc1ccsc1)C(=O)c1ccc(CO)cc1 (stereo not given) | 113.9
17 | Cc1ccc(N2CC[C@H]3OCC[C@@]3(C(=O)N3CCCO3)C2)nn1 | 93.84
18 | O=C(CCC1CCCCO1)NCc1cnn(-c2ccc(F)cc2F)c1 (stereo not given) | 2.583
19 | CN(Cc1ccsc1)C(=O)COC(=O)c1cc(Cl)c[nH]1 | 107.8
20 | Cn1cc(C(=O)N2CCCC(c3cnccn3)C2)cn1 (stereo not given) | 131

Row | Structure (SMILES) | Percent Effect [%]
21 | Cc1ccn(C)c(=O)c1NC(=O)N(C)Cc1cccc(OC(C)C)c1 | 2.513
22 | CCCNC(=O)CN1CCCC1c1nc(Cc2ccc(F)cc2)no1 (stereo not given) | -9.393
23 | O=C(c1cnco1)N1CCC(Cc2ccc3ncccc3c2)CC1 | 111
24 | CC1c2ncc(COc3cccnc3)n2CCN1C(=O)C1=CCCC1.O=C(O)C(F)(F)F (stereo not given) | 6.564
25 | CC/C=C(/C)C(=O)N1CSCC1C(=O)NC1=NCCS1 (stereo not given) | -1.356
26 | COCc1nc(CNC2CCSC2)no1 (stereo not given) | -14.23
27 | Cc1ccc([C@]2(O)CC[C@H]3CN(Cc4ccc(Cl)cc4Cl)C[C@H]32)nc1 | 121.2
28 | Cc1ccsc1-c1nnc(SCC(=O)O)n1C(C)c1ccccc1 (stereo not given) | -0.1706
29 | CC(C)C(=O)N1CCC(c2nc(O)cc(-c3ccncc3)n2)CC1 | -8.577
30 | Cc1noc(-c2ccc(N[C@H]3CCCCNC3=O)nc2)n1 | -0.1994
31 | CCOc1ccc(CN2C(=O)CC(C)(C)C2=O)nc1 | -21.77
32 | CC(C)C(O)C1(CNC(=O)Nc2ccc(CN3CCOC3=O)cc2)CC1 (stereo not given) | -15.4
33 | CC(C)N1CCC2(C=C(C(=O)N(C)C)c3ccccc32)CC1.O=C(O)C(F)(F)F | -1.303
34 | CC(C)C(C(=O)NCc1ccccc1-n1cccn1)N(C)C (stereo not given) | -20.85
35 | CCc1nc(CNC(=O)Nc2ccc(C(=O)NC)cc2C)cs1 | -1.988
36 | COc1ccc(CN2C[C@@H]3CC[C@H](C2)N(Cc2snnc2C)C3)cc1 | -1.178
37 | CC(=O)Nc1ccc(Oc2ccc3c(c2)OCO3)nc1 | 99.6
38 | COCc1nc2nc(O)c3c(n2n1)NC(=O)CC3c1ccc(SC)cc1 (stereo not given) | -7.854
39 | C=Cc1ccc(C(=O)N2CCCC(Nc3ccc(F)cc3)C2)cc1 (stereo not given) | -17.89
40 | O=C1COC2(COCCN(c3cnccn3)C2)CN1c1cccc(F)c1 (stereo not given) | -3.492

Row | Structure (SMILES) | Percent Effect [%]
41 | CCCn1nc2c(cc1=O)CN(CC(=O)Nc1cc(C)no1)CC2 | -28.4
42 | CC(C)c1n[nH]c(C2CN(Cc3nnc(C4CC4)o3)CCO2)n1 (stereo not given) | -9.108
43 | CS(=O)(=O)c1ccc(-c2ccccc2C(=O)O)cc1 | 122
44 | COc1ccc(S(=O)(=O)C(C)C(=O)NCCOc2cccc(C)c2)cc1 (stereo not given) | 1.494
45 | Cl.Cn1cc(CN2CCN(CC3(c4ccccc4)CC3)CC2)cn1 | 82.02
46 | Cn1cc(CN2CCc3ncn(C)c3C2COCc2ccccc2)cn1 (stereo not given) | 0.114
47 | Cc1cc2nc(C(C)C)cc(N[C@H](C(N)=O)C(C)C)n2n1 | -8.312
48 | CCc1nc(CN2CCCN(c3ncnc4sccc34)CC2)no1 | -94.29
49 | O=C(NCC1CC1)[C@@H]1CCO[C@@H]2CCN(Cc3ccco3)C[C@H]21.O=C(O)C(F)(F)F | -5.269
50 | CN1CCCN(c2ncnc(N3CCOCC3)c2N)CC1 | 103.9
51 | Cc1ccc(NC(=O)c2ccc(N3CCCCC3)nn2)c(Cl)c1 | -6.125
52 | Cc1nc(C)n(CC2CN(CCCc3ccccc3)CCO2)n1 (stereo not given) | -18.17
53 | Cc1cnc(C(=O)N2CCc3ncnc(-c4cnn(C)c4)c3CC2)cn1 | 103.6
54 | Cn1cc(CN2CCOC(c3cccc(-c4cccc(F)c4)n3)C2)cn1 (stereo not given) | 143.3
55 | COCCN1C(=O)CO[C@H]2CN(Cc3ccccc3OC)C[C@H]21 | -3.474
56 | CN(CCOCC1CC1)C(=O)Nc1ccc([S+](C)[O-])cc1 (stereo not given) | 90.95
57 | CC(C)n1nc2c(cc1=O)CN(Cc1nc(-c3ccco3)no1)CC2 | -11.95
58 | CC(=O)N1CCC(C(=O)NCCN2CCCC(C)C2)CC1 (stereo not given) | 4.421
59 | COC(=O)c1ccc(NC(=O)NC2CCc3[nH]ncc3C2)cc1 (stereo not given) | -3.404
60 | COCCN1CCN(CCS(=O)(=O)C(F)(F)F)CC1C (stereo not given) | 6.413
